From PubChem BioAssay
The list is not random: actives were taken first. Their share in the collection is about 2.3%.
HepG2 tox-1 = counter-screen for TGF-b inhibitors: cytotoxicity in HepG2 cells | HepG2 CAGA-GFP viability, ATP luminescence, 18 h | Potency, µM (doses to about 46.1 µM), for the others: top-dose activity change, negative = cytotoxicity, most hits filed as cytotoxic | actives 0.76% (n = 410,000)
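CellTiter-Glo luminescence gave cytotoxicity after 18 hours at 37 degrees C. The cells were HepG2 CAGA-GFP in 1% FBS DMEM, stimulated with 500 pg/mL TGF-beta after compound addition. %Activity was normalised to no-cell wells (complete cell-killing) and DMSO (no toxicity), and curves were fitted and classified.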
ATXN2 expr inh = reduces ATXN2 reporter expression in HEK-293 cells | actives 0.72% (n = 360,000) | Potency, µM (series often up to 57 µM), inactives show at the top dose activity change, negative = inhibition, most hits filed as inhibitors | HEK-293 ATXN2-luciferase reporter, luminescence, 24 h | AID 1745845; further: on the % scale 0 is the no-effect control and ±100 the full control effect; nearly all actives have a fitted effect of over 55% in size
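qHTS (up to 57 uM final) was run with 24 h compound exposure of reporter cells at 37 °C. Each well was multiplexed: SteadyGlo luminescence measured ATXN2-luciferase expression after a fluorogenic Gly-Phe-AFC viability readout (25 uM final).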
ATXN viability = viability counter-screen for ATXN expression inhibitors; S2 cells (HEK-293 line with an ATXN2-luciferase reporter) viability, CellTiter-Fluor protease fluorescence, 24 h; actives 0.49% (n = 400,000); Potency, µM (top dose mostly 56.7 µM), usual class: cytotoxic; further: nearly all actives have a fitted effect of over 40% in size
TGFb SMAD3 inh = TGF-b pathway inhibition; actives 1.2% (n = 410,000); Potency, µM (top dose mostly 46.1 µM), for the others: top-dose activity, negative = inhibition, hits mostly inhibitors; HepG2 CAGA-GFP TGF-b/SMAD3 reporter, GFP fluorescence, 18 h; TGF-beta stimulated, 500 pg/mL final; further: on the % scale 0 is the no-effect control and ±100 the full control effect; nearly all actives have a fitted effect of over 65% in size
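Inhibition was scored as loss of TGF-beta-induced (500 pg/mL final, 18 hours, 37 degrees C) GFP in HEPG2 cells carrying a CAGA-GFP reporter, in DMEM with 1% FBS. Well GFP was summed per cell; Activity was normalised to unstimulated and stimulated DMSO wells, then concentration-response fitting.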
TGFb CAGA inh = TGF-b pathway inhibition, cherry-pick retest; shares compounds with TGFb SMAD3 inh; HepG2 CAGA-GFP TGF-b reporter, GFP fluorescence, 18 h; cells stimulated with TGF-beta, 500 pg/mL; Potency, µM (titrated, usually from 46.1 µM), for the others: at the top dose activity, negative = inhibition, hits mostly inhibitors; actives 63% (n = 1,600); further: on the % scale 0 is the no-effect control and ±100 the full control effect; nearly all actives have a fitted effect of over 65% in size
HepG2 tox-2 = counter-screen for TGF-b inhibitors: cytotoxicity in HepG2 cells; actives 27% (n = 1,600); HepG2 CAGA-GFP viability, ATP luminescence, 18 h; cells stimulated with TGF-beta, 500 pg/mL; Potency, µM (top dose mostly 46.1 µM), for inactives: at the highest dose activity, negative = cytotoxicity, hits mostly inhibitors; shares compounds with TGFb SMAD3 inh; AID 720535; further: on the % scale 0 is the no-effect control and ±100 the full control effect; nearly all actives have a fitted effect of over 70% in size
CCL64 TGFb inh = blocks TGF-b signaling in CCL64 reporter cells | shares compounds with TGFb SMAD3 inh | CCL64 CAGA-GFP reporter, TGF-b stimulated, GFP fluorescence, 18 h | Potency, µM (titrated, usually from 46.1 µM), without a hit: at the top dose activity, negative = inhibition, most hits filed as inhibitors | actives 41% (n = 1,600) | AID 720536; further: nearly all actives have a fitted effect of over 65% in size
COP TGFb inh = TGF-b inhibition validated with COP promoter | shares compounds with TGFb SMAD3 inh | HepG2 COP-GFP TGF-b reporter, GFP fluorescence, 18 h; cells stimulated by added recombinant TGF-beta | Potency, µM (doses to about 46.1 µM), for inactives: top-dose activity, negative = inhibition, most hits filed as inhibitors | actives 3% (n = 1,600); further: nearly all actives have a fitted effect of over 70% in size
Starred values were filed as active, the others as inactive; i = inactive; ? = inconclusive; . = no result shown. The call rests on the fitted dose curve; in most records, active means well fitted curve in the direction sought with a large enough effect; inconclusive means small, poorly fitted or top-dose-only effect, or another doubt; inactive means no such curve, though single readings can be large; an effect the other way counts as inactive or inconclusive. Potency means the concentration at half of the fitted maximal effect.

SMILES	HepG2 tox-1	ATXN2 expr inh	ATXN viability	TGFb SMAD3 inh	TGFb CAGA inh	HepG2 tox-2	CCL64 TGFb inh	COP TGFb inh
CN(CC(=O)Nc1cccc(F)c1)C(=O)c1cccc(S(=O)(=O)N2CC3(C)CC2CC(C)(C)C3)c1 (stereo not drawn)	-21%	-1%	?	11µM*	16µM*	-29%	?	47%
N#Cc1nc(-c2ccc(COc3ccccc3)o2)oc1NCc1ccccc1	-61%	-32%	?	?	.	.	.	.
N#Cc1cc(NC(=O)C(=O)O)c(Cl)c(NC(=O)C(=O)O)c1	.	18%	i	.	.	.	.	.
CCN(CC)c1ccc(Nc2nc(N3CCOCC3)c3ccccc3n2)cc1	-94%	-35%	i	10µM*	?	21µM*	?	30%
CC(C)(C)n1ncc2c(=O)n(Cc3ccc(C#N)cc3)cnc21	-29%	.	.	-14%	.	.	.	.
CC[C@@H](CC1CCCCC1)C(=O)N(Cc1ccccc1)c1ccccc1	-23%	-17%	i	2.5µM*	-17%	?	?	9%
Cc1cnc(SCCN2CCOCC2)nc1C1CCCN(C(=O)c2cccc3c(C)c(C)[nH]c23)C1 (stereo not drawn)	.	.	i	.	.	.	.	.
O=C(C1CCC(=O)N(C2CCCCCC2)C1)N1CCN(c2ccccc2Cl)CC1 (stereo not drawn)	-86%	.	i	7.1µM*	-29%	-20%	?	0%
CC(C)C(=O)NC(c1cccc([N+](=O)[O-])c1)c1ccc2cccnc2c1O (stereo not drawn)	6%	2.7µM*	?	3.5µM*	?	?	7.3µM*	19%
N#Cc1c(NC(=O)c2ccc([N+](=O)[O-])o2)sc2c1CCC2	-25%	?	?	?	12µM*	9.2µM*	15µM*	33%
O=C(c1noc2c1CCCC2)N1CCN(c2ccccc2)CC1	2%	46%	i	-27%	.	.	.	.
O=C(Oc1c(CN2CCOCC2)cc(Cl)c2cccnc12)c1ccc(F)cc1	-39%	?	?	?	.	.	.	.
Cc1ccc(F)cc1-c1cc(C(=O)NCc2cc(C(F)(F)F)cc(C(F)(F)F)c2)[nH]n1	-35%	?	?	-15%	.	.	.	.
O=C(N/C(=C/c1ccc(Cl)cc1)c1nc2ccccc2[nH]1)c1ccco1	-12%	-6%	i	?	.	.	.	.
CN(C)c1nc(-c2ccccc2)nc(-c2ccc(Cl)cc2)c1C#N	3%	-10%	?	-2%	.	.	.	.
O=C(c1ccccc1F)N(Cc1cc2cc3c(cc2nc1N1CCOCC1)CCC3)CC1CCCO1 (stereo not drawn)	.	.	i	.	.	.	.	.
COc1cc(C2C3=C(COC3=O)OC(C)(C)Oc3cc4c(cc32)OCO4)cc(OC)c1OC (stereo not drawn)	-2%	-1%	?	2.8µM*	?	0%	?	-2%
Cc1nc2sccn2c1CN1CCOc2ccc(CN3C[C@@H](C)O[C@@H](C)C3)cc2C1	.	.	i	.	.	.	.	.
C/C(=N\NC(=O)C1COc2ccccc2O1)c1ccccn1 (stereo not drawn)	-17%	3.5µM*	?	?	21µM*	-27%	?	5%
O=c1c2ccccc2c(=O)n(Cc2ccccc2)n1Cc1ccccc1	-16%	-22%	i	11µM*	?	-29%	18µM*	?
O=C(c1cc(-c2ccccc2)on1)N1CCOc2ccc(CN3CCN(c4ccccn4)CC3)cc2C1	.	.	i	.	.	.	.	.
COc1cccc(CNCCO)c1OCc1ccccc1Cl	-29%	-13%	?	10%	.	.	.	.
COC(=O)[C@@H]1CCCN1Cc1ccc2c(c1)CN(Cc1ccc(OC)c(C)c1)CCO2	.	.	i	.	.	.	.	.
O=C(c1ccc(Cl)c([N+](=O)[O-])c1)N1CCN(S(=O)(=O)c2ccc(Cl)cc2)CC1	-15%	-6%	i	10µM*	13µM*	-17%	?	-5%
COc1ccc(NC(=O)N(C)C[C@H]2Oc3c(NC(=O)c4nc5ccccc5s4)cccc3C(=O)N([C@@H](C)CO)C[C@H]2C)cc1	-6%	?	.	11µM*	?	-22%	18µM*	38%
SMILES	HepG2 tox-1	ATXN2 expr inh	ATXN viability	TGFb SMAD3 inh	TGFb CAGA inh	HepG2 tox-2	CCL64 TGFb inh	COP TGFb inh
CC(CC(c1ccccc1)c1ccccc1)NC(C)(C)C (stereo not drawn)	.	.	i	.	.	.	.	.
CCC(CN)CC(C)CCNCC(O)CNCC(C)CC(CC)CN (stereo not drawn)	.	.	i	.	.	.	.	.
CN(C)CCC(=O)C(Cc1ccccc1)c1ccccc1 (stereo not drawn)	20µM*	-6%	i	7.9µM*	4.1µM*	15µM*	10µM*	?
C[C@H](CO)N1C[C@H](C)[C@@H](CN(C)Cc2ccc(Cl)c(Cl)c2)Oc2c(NC(=O)C3CC3)cccc2C1=O	-40%	?	.	?	.	.	.	.
COc1cccc(CN(C(=O)Cc2c[nH]c3ccccc23)C(C(=O)NC2CCCCC2)c2ccc(C)o2)c1 (stereo not drawn)	-11%	?	?	16µM*	26µM*	?	?	23%
O=c1[nH]c(C2CCN(S(=O)(=O)c3ccc(F)cc3)CC2)nc2c1nnn2Cc1ccc2c(c1)OCCO2	-29%	.	i	16µM*	15µM*	-23%	?	5%
COc1ccccc1Cc1c(-c2ccc(F)cc2)nc2ccc(Br)cn12	-32%	-12%	?	10µM*	?	?	?	43%
O=C(Nc1nccs1)[C@@H]1CC=C[C@@H]2CCN(C3CCCCC3)C(=O)[C@@H]21	1%	.	.	?	.	.	.	.
COC1=C(OC)C(=O)C(CC=C(C)CCC=C(C)CCC=C(C)CCC=C(C)CCC=C(C)CCC=C(C)CCC=C(C)CCC=C(C)CCC=C(C)CCC=C(C)C)=C(C)C1=O	.	6%	i	.	.	.	.	.
COc1ccc(OC)c(C2SCCN2S(=O)(=O)c2cccc(C(F)(F)F)c2)c1 (stereo not drawn)	-20%	-5%	i	?	?	-21%	-15%	-4%
COc1ccc(N(C(=O)CCl)C(C(=O)NC2CCCCC2)c2cccnc2)cc1 (stereo not drawn)	11µM*	14µM*	8.9µM*	8.9µM*	7.3µM*	12µM*	9.2µM*	?
CCN1CCN(C(CNS(=O)(=O)c2ccc(Cl)cc2)c2ccccc2)CC1 (stereo not drawn)	-12%	-12%	i	0%	.	.	.	.
COc1ccc(OC)c(NC(=O)c2nc(S(=O)(=O)Cc3ccccc3)ncc2Cl)c1	7.9µM*	-25%	18µM*	3.5µM*	4.6µM*	6.5µM*	3.7µM*	10µM*
